An excerpt weighted towards active compounds, which were near 6.8% of everything screened.
T cruzi growth-1: T. cruzi intracellular proliferation inhibitors, primary screen, cell-based, beta-gal Tulahuen parasites, NIH3T3 host, luminescence; T. cruzi beta-gal in NIH3T3, GalScreen luminescence, 90 h; inhibition, % at 8.34 µM; 77,000 tested, 5.9% active;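 active means mean inhibition above about 93%, with at least 55% of replicates each passing it, limit read from the data, passing the limit was not always enough; inconclusive means only one of those two conditions holds; inactive means neither condition holds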
Pf Dd2 growth: P. falciparum Dd2 growth inhibitors, primary screen, SYBR Green fluorescence, single dose replicates | 72 h; stronger effect = lower value | activity change, % at 10 µM | 94,000 tested, 2.3% active; in the data active means activity change below about -80%; inconclusive means no clear call, values can overlap the other calls
C diff growth: C. difficile growth inhibitors, primary screen, HTS; AID 1259249, 2017; 86,000 tested, 0.25% active; growth activity, negative = inhibition, % at 16 µg/mL (by protocol); Clostridium difficile clinical isolate growth, OD600, 24 h; stronger effect = lower value;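 active means mean growth activity at or below -80% and every replicate also at or below -80%; inconclusive means mean at or below -80% but some replicate above -80%; inactive means mean growth activity above -80%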;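 further: 0% = DMSO wells and -100% = levofloxacin 16 µg/mL wells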
T cruzi growth-2: T. cruzi intracellular proliferation inhibitors, confirmation, cell-based, NIH3T3 host, beta-gal parasite, luminescence, cherry-pick; T. cruzi beta-gal in NIH3T3, GalScreen luminescence, 90 h; inhibition, % at 8.35 µM; shares compounds with T cruzi growth-1; 5,600 tested, 72% active; AID 651739, 2012;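 active means mean replicate inhibition above about 95% and at least 55% of replicates individually reaching it, limit read from the data; inconclusive means only one of the two criteria is met; inactive means neither criterion is met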
T cruzi growth-3: inhibitors of intracellular T. cruzi replication, confirmation, NIH3T3 host cells, beta-gal parasites, cherry-pick, set 2; shares compounds with T cruzi growth-1; T. cruzi beta-gal in NIH3T3, GalScreen luminescence, 90 h; inhibition, % at 2.09 µM; 5,600 tested, 21% active; AID 651740, 2012;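 active means mean inhibition above about 95%, with at least 55% of replicates also reaching it, limit read from the data; inconclusive means meets just one of the two conditions; inactive means meets neither condition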;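 further: plate controls were neutral control median for no effect and positive control median for full effect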
NIH3T3 tox: cytotoxicity in mouse NIH/3T3 fibroblasts, confirmation, cytotoxicity control for T. cruzi proliferation inhibitor project, cell-based, cherry-pick, single point; cytotoxicity (signal decrease), % at 8.35 µM; 5,600 tested, 14% active; NIH/3T3 viability, CellTiter-Glo ATP luminescence, 90 h; shares compounds with T cruzi growth-1;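 active means mean signal decrease across replicates above about 35% based on untreated-well scatter, with enough replicates individually passing, limit read from the data; inconclusive means no rule stated though some were filed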;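 further: 0% = median of neutral control wells and 100% = median of positive control wells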
NIH3T3 tox 2: NIH/3T3 fibroblast cytotoxicity, confirmation, cytotoxicity control, cell-based, cherry-pick, single point, set 2. shares compounds with T cruzi growth-1. NIH/3T3 viability, CellTiter-Glo ATP luminescence, 90 h. inhibition, % at 24.9 µM. 5,600 tested, 56% active;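 active means mean loss of cell viability signal at or above a set limit, and enough replicates individually reaching it; inconclusive means meets only the mean limit or only the replicate share; inactive means meets neither condition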;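 further: 0% = median of neutral control wells and 100% = median of positive control wells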
* hit, by the source's call; ? = inconclusive; . = not tested or not shown.

SMILES	T cruzi growth-1	Pf Dd2 growth	C diff growth	T cruzi growth-2	T cruzi growth-3	NIH3T3 tox	NIH3T3 tox 2
COc1ccccc1-c1ccc2c(c1)O[C@H](CN(C)S(=O)(=O)c1ccc(C)cc1)[C@H](C)CN([C@@H](C)CO)S2(=O)=O	128*	-47	21	104*	?	?	58*
COc1ccc(NC(=O)N(C)C[C@@H]2Oc3cc(C#CCN(C)C)ccc3S(=O)(=O)N([C@@H](C)CO)C[C@H]2C)cc1	44	-6	-6	.	.	.	.
Cc1cccc(-c2ccc([C@H]3[C@@H](CO)N4CCCCN(S(=O)(=O)c5ccccc5C)C[C@@H]34)cc2)c1	111*	-13	-7	112*	89	9	-3
C[C@@H]1CN([C@@H](C)CO)C(=O)c2cc(NC(=O)Nc3ccccc3)ccc2O[C@@H](C)CCCCO[C@H]1CN(C)Cc1ccc(Cl)c(Cl)c1	69	-75	.	.	.	.	.
CN(C)CC(=O)N1CCCCN2[C@H](CO)[C@@H](c3ccc(/C=C/c4ccccc4)cc3)[C@@H]2C1	-21	-17	6	.	.	.	.
C[C@@H]1CN([C@H](C)CO)C(=O)c2ccccc2-c2ccccc2CO[C@@H]1CN(C)Cc1ccc(Cl)c(Cl)c1	.	?	4	.	.	.	.
CN1C(=O)c2cc(NC(=O)c3ccc(F)cc3)ccc2OC[C@H]2O[C@H](CC(=O)NCC3CC3)CC[C@H]21	26	-1	-1	.	.	.	.
CNC[C@H]1Oc2cc(C#CCC3CCCC3)ccc2S(=O)(=O)N([C@H](C)CO)C[C@H]1C	?	-69	27	98*	79	?	106*
C[C@H]1CCCCO[C@@H](CN(C)C(=O)Nc2ccc(C(F)(F)F)cc2)[C@@H](C)CN([C@@H](C)CO)C(=O)c2cc(NC(=O)C3CCCCC3)ccc2O1	97*	-83*	0	104*	105*	7	2
O=C(N[C@@H]1CC[C@H](CCNS(=O)(=O)c2ccc(F)cc2)O[C@@H]1CO)c1cnccn1	-29	12	-3	.	.	.	.
C[C@H](CO)N1C[C@H](C)[C@H](CN(C)C)Oc2ncc(-c3cccc(F)c3)cc2C1=O	51	25	1	.	.	.	.
C[C@@H](O)C#Cc1ccc2c(c1)O[C@H](CN(C)Cc1ccncc1)[C@@H](C)CN([C@@H](C)CO)S2(=O)=O	77	-32	0	.	.	.	.
O=C(Nc1cccc(F)c1)N1CCCCN2[C@H](CO)[C@H](c3ccc(-c4ccccc4F)cc3)[C@@H]2C1	107*	8	17	96*	91	19	59*
C[C@@H]1CN([C@H](C)CO)C(=O)c2cccc(NC(=O)CCCCCC(=O)Nc3ccccc3N)c2O[C@@H]1CN(C)S(C)(=O)=O	.	21	-3	.	.	.	.
CCCN1[C@H](C(=O)N[C@@H](C)c2ccccc2)[C@@H](CO)[C@@H]2Cn3c(ccc(-c4cccc(F)c4)c3=O)[C@@H]21	108*	.	-7	97*	63	3	68*
COc1ccc(S(=O)(=O)N2CC[C@@H]3[C@@H](CO)N(C)c4ccc(-c5ccccc5F)cc4[C@@H]32)cc1	63	-37	-13	.	.	.	.
Cc1ccc(S(=O)(=O)N(C)C[C@H]2OCCCC[C@H](C)Oc3ccc(NS(=O)(=O)c4ccccc4)cc3C(=O)N([C@H](C)CO)C[C@@H]2C)cc1	99	-56	4	.	.	.	.
C[C@H](CO)N1C[C@H](C)[C@H](CN(C)Cc2ccc(C(F)(F)F)cc2)OCc2cnnn2CCCC1=O	22	-26	0	.	.	.	.
O=C(C[C@@H]1CC[C@H]2[C@@H](COC[C@@H](O)CN2C(=O)c2ccc(F)cc2)O1)NCc1cccc(F)c1	18	-1	-6	.	.	.	.
C[C@H]1CN([C@@H](C)CO)S(=O)(=O)c2ccc(-c3cccnc3)cc2O[C@@H]1CN(C)Cc1ccncc1	?	-2	-2	101*	63	12	28*
Cc1noc(C)c1S(=O)(=O)N(C)C[C@H]1OCCCC[C@@H](C)Oc2ccc(NC(=O)Nc3ccc(C(F)(F)F)cc3)cc2C(=O)N([C@H](C)CO)C[C@@H]1C	110*	-53	5	108*	102*	7	32*
C[C@H](CO)N1C[C@H](C)[C@@H](CN(C)C)Oc2ccc(NS(C)(=O)=O)cc2CC1=O	91	13	0	.	.	.	.
COc1ccc(NC(=O)N(C)C[C@H]2OCCCC[C@@H](C)Oc3ccc(NS(=O)(=O)c4ccc(Cl)cc4)cc3C(=O)N([C@@H](C)CO)C[C@H]2C)cc1	69	-43	1	.	.	.	.
O=C(c1ccccn1)N1CC[C@@H]2[C@@H](CO)Nc3ccc(-c4ccc(F)cc4)cc3[C@@H]21	112*	21	-9	105*	80	7	16
CC(C)CC#Cc1ccc2c(c1)O[C@H](CN(C)C(=O)NC1CCCC1)[C@H](C)CN([C@@H](C)CO)S2(=O)=O	120*	10	-7	110*	79	20	81*
SMILES	T cruzi growth-1	Pf Dd2 growth	C diff growth	T cruzi growth-2	T cruzi growth-3	NIH3T3 tox	NIH3T3 tox 2
CC(=O)N(C)C[C@H]1Oc2cc(-c3cccc(C#N)c3)ccc2S(=O)(=O)N([C@H](C)CO)C[C@@H]1C	-3	22	0	.	.	.	.
CN1C(=O)c2cc(NC(=O)C3CC3)ccc2OC[C@@H]2O[C@@H](CC(=O)NCCN3CCCC3)CC[C@H]21	28	-18	1	.	.	.	.
Cc1ccc(-c2ccc3c(c2)O[C@H](CN(C)Cc2ccc(C(=O)O)cc2)[C@H](C)CN([C@@H](C)CO)S3(=O)=O)cc1	40	-22	-7	.	.	.	.
COCC(=O)Nc1ccc2c(c1)C(=O)N(C)C[C@@H](OC)[C@H](C)CN(C(C)=O)[C@H](C)CO2	-16	17	-4	.	.	.	.
C[C@H]1CN([C@@H](C)CO)C(=O)c2cccc(NC(=O)Nc3ccc(C(F)(F)F)cc3)c2O[C@H]1CN(C)Cc1ccc2c(c1)OCO2	99*	-25	.	106*	103*	5	98*
Cc1ccccc1-c1ccc([C@H]2[C@@H](CO)N3CCCCN(C(=O)Nc4ccccc4)C[C@@H]23)cc1	-6	14	-9	.	.	.	.
C[C@H](CO)N1C[C@H](C)[C@H](CN(C)C(=O)c2ccccc2)OCCCC[C@H](C)Oc2ccc(NS(=O)(=O)c3ccc(Cl)cc3)cc2C1=O	101*	32	-8	91	34	-8	6
O=C(NCC(F)(F)F)[C@@H]1[C@@H](CO)[C@@H]2Cn3c(cccc3=O)[C@H]1N2C(=O)C1CC1	?	-13	-3	1	39	-13	3
CC(=O)Nc1ccc2c(c1)C(=O)N(C)[C@@H]1CC[C@@H](CC(=O)NCc3ccc(Cl)cc3)O[C@@H]1CO2	-23	-2	-2	.	.	.	.
O=C(Nc1ccccc1)N1CCCCN2[C@H](C1)[C@@H](c1ccc(-c3ccccc3F)cc1)[C@@H]2CO	73	-11	29	.	.	.	.
